# Values of other authors, collected in PubChem BioAssay AID977611.
# In all, about 3,900 compounds went through this assay and about 3,900 (100%) were called active. No cut-off is given here; in the data, nearly all actives have Kd up to about 4200 µM. So high a share suggests a set chosen from earlier hits. The list shows a part of the results. Numbered stars: 1 amine (or outer) side, 2 acyl side, 3 side chain; on linkers, the order of the positions; unused ones are H or OH. Bridge positions count the residues as written; N and C are the ends. Where a SMILES comes first, the peptide text is derived from it. Non-standard residues stand in square brackets, D forms with d. Square brackets hold non-standard residues; d marks the D form. Residues, ends and D or L forms follow the SMILES beside them. Peptide text beside a SMILES is read from it. [ ]: non-standard residue; d: D form. Orn(CH(NH2)2) = NC(N)NCCC[C@H](N)C(=O)O; Cha = N[C@@H](CC1CCCCC1)C(=O)O; Orn = NCCC[C@H](N)C(=O)O; X1 = O=C(C[*:1])[*:2]; Aib = CC(C)(N)C(=O)O
# Assay: PubChem AID 977611
# Details: PDB protein-ligand complexes, literature Kd
compound,measurement,setting,value
O=[N+]([O-])c1ccc2c(ccn2[C@H]2C[C@H](O)[C@@H](CO[P+](O)(O)O[P+](O)(O)O[P+](O)(O)O)O2)c1,Kd,"protein: Ribonucleoside-diphosphate reductase large chain 1, PDB entry 3rsr",44000 nM (active)
CC[C@H](C)[C@H](NC(=O)[C@H](Cc1ccc(O)cc1)NC(=O)[C@H](Cc1c[nH]c2ccccc12)NC(=O)[C@H](CC(C)C)NC(=O)[C@H](Cc1c[nH]c2ccccc12)NC(=O)[C@H](CC(N)=O)NC(=O)[C@@H](NC(=O)[C@@H](NC(=O)[C@H](CC(=O)O)NC(=O)[C@H](Cc1ccccc1)NC(=O)[C@H](Cc1c[nH]c2ccccc12)NC(=O)[C@@H](N)CC(N)=O)[C@@H](C)CC)[C@@H](C)O)C(=O)N[C@@H](CCCCN)C(=O)N[C@@H](CCCCN)C(=O)N[C@@H](CCCCN)C(=O)N[C@@H](CCCCN)C(=O)O,Kd,"protein: human fab 4e10, PDB entry 2fx7",20 nM (active)
H-KIIDTGGGFIL-OH,Kd,"protein: DNA excision repair protein ERCC-1, PDB entry 2jnw",780 nM (active)
H-EDDDIKQLAAWAT-OH,Kd,"protein: Programmed cell death 6-interacting protein, PDB entry 3c3r",41000 nM (active)
H-TKIDWNKIA-OH,Kd,"protein: Protein S100-B, PDB entry 3iqq",2900 nM (active)
H-DEEALKQLAEWVS-OH,Kd,"protein: Programmed cell death 6-interacting protein, PDB entry 3c3o",44000 nM (active)
CC(C)C[C@H](NC(=O)[C@H](Cc1ccc(O)cc1)NC(=O)[C@@H](CCCCN)NC(=O)[C@@H](CO)NC(=O)[C@H](Cc1ccccc1)NC(=O)[C@H](CC1CCCCC1)NC(=O)[C@H](CC(=O)O)NC(=O)[C@H](CO)NC(=O)[C@@H](N)CCCCN)C(=O)N[C@@H](Cc1c[nH]c2ccccc12)C(=O)N[C@@H](CO)C(=O)N[C@@H](CO)C(=O)N[C@@H](CCCCN)C(=O)O (H-KSD[Cha]F[dS][dK]YLWSSK-OH),Kd,"protein: human Urokinase plasminogen activator surface receptor(uPAR/CD87), PDB entry 1ywh",16.4 nM (active)
CC[C@H](C)[C@H](NC(=O)[C@H](Cc1ccccc1)NC(=O)[C@H](C)N)C(=O)N[C@H](C(=O)N[C@@H](Cc1c[nH]c2ccccc12)C(=O)N[C@@H](CC(C)C)C(=O)N[C@@H](C)C(=O)N[C@@H](CCCNC(N)N)C(=O)N[C@@H](CCCNC(N)N)C(=O)N[C@@H](CC(C)C)C(=O)N[C@@H](CCCCN)C(=O)N[C@@H](CCCCN)C(=O)NCC(=O)N[C@@H](CCCCN)C(=O)N[C@@H](CCCCN)C(=O)O)[C@@H](C)CC (H-AFIIWLA[Orn(CH(NH2)2)][Orn(CH(NH2)2)]LKKGKK-OH),Kd,"protein: Calmodulin, PDB entry 2lgf",2700 nM (active)
CC[C@H](C)[C@H](NC(=O)[C@H](Cc1c[nH]c2ccccc12)NC(=O)[C@H](CC(=O)O)NC(=O)[C@H](CCC(=O)O)NC(=O)[C@H](CC(C)C)NC(=O)[C@@H](N)Cc1ccc(O)cc1)C(=O)N[C@@H](CCCCN)C(=O)N[C@@H](Cc1ccc(O)cc1)C(=O)N[C@@H](CC(N)=O)C(=O)N[C@@H](CC(N)=O)C(=O)N[C@H](C=O)CCC(N)=O (H-YLEDWIKYNNQ-aldehyde),Kd,"protein: FAB F22-4, PDB entry 3ggw",2900 nM (active)
CC[C@H](C)[C@H](NC(=O)[C@H](CCC(=O)O)NC(=O)[C@H](CC(N)=O)NC(=O)[C@H](CCC(=O)O)NC(=O)[C@@H](NC(=O)[C@H](Cc1c[nH]c2ccccc12)NC(=O)CNC(=O)[C@H](CO)NC(=O)[C@H](CCC(=O)O)NC(=O)[C@H](CCCCN)NC(=O)[C@H](CO)NC(=O)[C@H](CCCNC(N)N)NC(=O)CN)C(C)C)C(=O)N[C@@H](Cc1ccc(O)cc1)C(=O)N[C@@H](Cc1ccc(O)cc1)C(=O)O (H-G[Orn(CH(NH2)2)]SKESGWVENEIYY-OH),Kd,"protein: Talin-1, PDB entry 2k00",24000 nM (active)
CC[C@H](C)[C@H](NC(=O)[C@H](CC(=O)O)NC(=O)[C@H](Cc1ccccc1)NC(=O)[C@H](CCCNC(N)N)NC(=O)[C@H](CC(C)C)NC(=O)[C@H](CCCCN)NC(=O)[C@@H](N)CCCCN)C(=O)O (H-KKL[Orn(CH(NH2)2)]FDI-OH),Kd,"protein: Serine/threonine-protein phosphatase PP1-alpha catalytic subunit, PDB entry 3n5u",1200 nM (active)
CC(C)C[C@H](NC(=O)[C@@H](NC(=O)CNC(=O)[C@H](Cc1ccc(O)cc1)NC(=O)[C@@H](NC(=O)CNC(=O)[C@@H](NC(=O)[C@H](CCCNC(N)N)NC(=O)[C@H](CCCNC(N)N)NC(=O)[C@H](C)N)[C@@H](C)O)[C@@H](C)O)C(C)C)C(=O)N[C@@H](C)C(=O)N[C@@H](C)C(=O)N[C@@H](Cc1c[nH]c2ccccc12)C(=O)N[C@@H](C)C(=O)N[C@@H](C)C(=O)N[C@@H](C)C(=O)O (H-A[Orn(CH(NH2)2)][Orn(CH(NH2)2)]TGTYGVLAAWAAA-OH),Kd,"protein: mouse radixin FERM domain, PDB entry 1j19",16.4 nM (active)
CC[C@H](C)[C@@H]1NC(=O)[C@@H](NC(=O)[C@H](Cc2ccccc2)NC(=O)[C@H](Cc2c[nH]c3ccccc23)NC(=O)[C@@H](N)CC(N)=O)CSCC(=O)NCCC[C@@H](C(=O)N[C@@H](Cc2c[nH]c3ccccc23)C(=O)N[C@@H](CC(C)C)C(=O)N[C@@H](Cc2c[nH]c3ccccc23)C(=O)N[C@@H](CCCCN)C(=O)N[C@@H](CCCCN)C(=O)N[C@@H](CCCCN)C(=O)N[C@@H](CCCCN)C(=O)O)NC(=O)[C@H]([C@@H](C)O)NC1=O (H-NWFCIT[Orn]WLWKKKK-OH; linker 4-7 via X1),Kd,"protein: human fab 4e10, PDB entry 2fx9",17 nM (active)
H-TWIENKLYGM-OH,Kd,"protein: Dock 1 PTB domain, PDB entry 1uef",3200 nM (active)
CC[C@H](C)[C@H](NC(=O)[C@H](CC(=O)O)NC(=O)[C@H](Cc1ccccc1)NC(=O)[C@H](Cc1c[nH]c2ccccc12)NC(=O)[C@@H](N)CC(N)=O)C(=O)N[C@H](C(=O)N[C@@H](CC(N)=O)C(=O)NC(C)(C)C(=O)N[C@@H](CC(C)C)C(=O)N[C@@H](Cc1c[nH]c2ccccc12)C(=O)N[C@@H](CCCNC(N)N)C(=O)N[C@@H](CCCNC(N)N)C(=O)O)[C@@H](C)O (H-NWFDITN[Aib]LW[Orn(CH(NH2)2)][Orn(CH(NH2)2)]-OH),Kd,"protein: human fab 4e10, PDB entry 2fx8",302 nM (active)
CC[C@H](C)[C@H](NC(=O)[C@H](CC(C)C)NC(=O)[C@H](CCC(=O)O)NC(=O)[C@H](CCCNC(N)N)NC(=O)[C@H](CCCCN)NC(=O)[C@@H](N)CCCCN)C(=O)N[C@@H](CCC(=O)O)C(=O)N[C@@H](CO)C(=O)N[C@@H](CCCCN)C(=O)N[C@@H](Cc1c[nH]c2ccccc12)C(=O)N[C@@H](Cc1cnc[nH]1)C(=O)N[C@@H](CCCNC(N)N)C(=O)N[C@@H](CC(C)C)C(=O)N[C@@H](CC(C)C)C(=O)N[C@@H](Cc1ccccc1)C(=O)N[C@@H](Cc1cnc[nH]1)C(=O)N[C@@H](CC(=O)O)C(=O)N[C@@H](CCCCN)C(=O)N[C@@H](CCCCN)C(=O)O (H-KK[Orn(CH(NH2)2)]ELIESKWH[Orn(CH(NH2)2)]LLFHDKK-OH),Kd,"protein: Chlamydomonas reinhardtii caltractin (CRC-C), PDB entry 1oqp",50 nM (active)
H-KEEEDDDMKELENWAGSM-OH,Kd,"protein: Programmed cell death 6-interacting protein, PDB entry 3c3q",48000 nM (active)
